Among all 5,500 compounds or so, about 2,000 (36%) were called active. Inconclusive results (about 18%) are left out. No stated cut-off is given here; in the data, active means normalized growth mostly below about 0.91 (no sharp cut-off); inconclusive means no clear call, values can overlap the other calls; inactive means mostly above about 0.92. Some of the results follow.
Assay: chemical genetic growth profiling, strain panel (AID 1159580);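 further: tested at 20 µM; growth read once vehicle control cultures reached saturation at 30 °C; 1 = growth at the plate median or of vehicle wells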
Details: S. cerevisiae deletion strains, growth OD

Measured: normalized growth

FC(F)(F)c1cccc(NC(=S)Nc2ccccc2)c1
inactive: locus YAR019C, strain CDC15, stronger effect = lower value 0.983 | locus YBL105C, strain PKC1, stronger effect = lower value 0.98 | locus YBR135W, strain CKS1, stronger effect = lower value 0.975 | locus YBR136W, strain MEC1, stronger effect = lower value 0.979 | locus YBR160W, strain CDC28, stronger effect = lower value 0.981 | locus YDL017W, strain CDC7, stronger effect = lower value 0.987 | locus YDL028C, strain MPS1, stronger effect = lower value 0.98 | locus YDL101C, strain DUN1, stronger effect = lower value 0.989 | locus YDL108W, strain KIN28, stronger effect = lower value 0.978 | locus YDL132W, strain cdc53, stronger effect = lower value 0.966 | locus YDL214C, strain PRR2, stronger effect = lower value 0.949 | locus YDR052C, strain DBF4, stronger effect = lower value 0.996 | locus YDR054C, strain cdc34, stronger effect = lower value 0.982 | locus YDR226W, strain ADK1, stronger effect = lower value 0.98 | locus YDR477W, strain SNF1, stronger effect = lower value 0.954 | locus YER123W, strain YCK3, stronger effect = lower value 0.96 | locus YER133W, strain GLC7, stronger effect = lower value 0.958 | locus YFL009W, strain cdc4, stronger effect = lower value 0.973 | locus YFL029C, strain CAK1, stronger effect = lower value 0.983 | locus YFR003C, strain YPI1, stronger effect = lower value 0.982 | locus YFR019W, strain FAB1, stronger effect = lower value 0.962 | locus YFR028C, strain CDC14, stronger effect = lower value 0.967 | locus YGR040W, strain KSS1, stronger effect = lower value 0.941 | locus YGR052W, strain FMP48, stronger effect = lower value 0.974 | locus YGR092W, strain DBF2, stronger effect = lower value 0.883 | locus YHR030C, strain SLT2, stronger effect = lower value 1 | locus YHR079C, strain IRE1, stronger effect = lower value 1.04 | locus YHR082C, strain KSP1, stronger effect = lower value 1 | locus YHR205W, strain SCH9, stronger effect = lower value 0.951 | locus YIL147C, strain SLN1, stronger effect = lower value 0.977 | locus YJL095W, strain BCK1, stronger effect = lower value 0.882 | locus YJL128C, strain PBS2, stronger effect = lower value 0.959 | locus YJL157C, strain FAR1, stronger effect = lower value 0.941 | locus YJR016C, strain ILV3, stronger effect = lower value 0.968 | locus YJR066W, strain TOR1 (second series), stronger effect = lower value 0.897 | locus YJR066W, strain TOR1, stronger effect = lower value 0.989 | locus YKL048C, strain ELM1, stronger effect = lower value 1 | locus YKL067W, strain YNK1, stronger effect = lower value 0.961 | locus YKL101W, strain HSL1, stronger effect = lower value 0.955 | locus YKL193C, strain SDS22, stronger effect = lower value 0.973 | locus YKL203C, strain TOR2, stronger effect = lower value 0.995 | locus YLR113W, strain HOG1, stronger effect = lower value 0.962 | locus YLR133W, strain CKI1, stronger effect = lower value 0.947 | locus YLR403W, strain SFP1, stronger effect = lower value 0.899 | locus YML070W, strain DAK1, stronger effect = lower value 0.966 | locus YMR001C, strain CDC5, stronger effect = lower value 0.98 | locus YMR205C, strain PFK2 (second series), stronger effect = lower value 0.991 | locus YMR277W, strain FCP1, stronger effect = lower value 0.97 | locus YNL006W, strain LST8, stronger effect = lower value 0.985 | locus YNL020C, strain ARK1, stronger effect = lower value 0.974 | locus YNL161W, strain CBK1, stronger effect = lower value 0.981 | locus YNL183C, strain NPR1, stronger effect = lower value 1 | locus YNL207W, strain RIO2, stronger effect = lower value 0.967 | locus YNL222W, strain SSU72, stronger effect = lower value 0.981 | locus YNL307C, strain MCK1 (second series), stronger effect = lower value 0.896 | locus YOL078W, strain AVO1, stronger effect = lower value 0.967 | locus YOL136C, strain PFK27, stronger effect = lower value 0.95 | locus YOR061W, strain CKA2, stronger effect = lower value 0.952 | locus YOR119C, strain RIO1, stronger effect = lower value 1.02 | locus YOR231W, strain MKK1, stronger effect = lower value 0.95 | locus YOR329C, strain SCD5, stronger effect = lower value 0.989 | locus YPL031C, strain PHO85, stronger effect = lower value 0.952 | locus YPL153C, strain RAD53, stronger effect = lower value 0.954 | locus YPL204W, strain HRR25, stronger effect = lower value 0.934 | locus YPL209C, strain IPL1, stronger effect = lower value 0.978 | locus YPL256C, strain CLN2, stronger effect = lower value 1.1 | locus YPR025C, strain CCL1, stronger effect = lower value 0.982 | locus YPR106W, strain ISR1, stronger effect = lower value 0.987 | locus YPR111W, strain DBF20, stronger effect = lower value 0.969 | strain NNK1, stronger effect = lower value 0.982 | strain TSCII, stronger effect = lower value 0.975
